From PubChem
Shown are actives, neighbours in structure and some others; about 2.4% of the full set was active somewhere.
D2 PAM-1: human D2 receptor positive allosteric modulation | P14416 | DiscoveRx D2 beta-arrestin cells, luminescence, 90 min; 100% = 57 uM dopamine signal | potentiation, % (concentration not given with the values) | 0.23% of 360,000 active | AID 624464; in the data active means potentiation above about 50%; inconclusive means mostly about 30% to 49%
Target sequence (P14416 whole entry, looked up): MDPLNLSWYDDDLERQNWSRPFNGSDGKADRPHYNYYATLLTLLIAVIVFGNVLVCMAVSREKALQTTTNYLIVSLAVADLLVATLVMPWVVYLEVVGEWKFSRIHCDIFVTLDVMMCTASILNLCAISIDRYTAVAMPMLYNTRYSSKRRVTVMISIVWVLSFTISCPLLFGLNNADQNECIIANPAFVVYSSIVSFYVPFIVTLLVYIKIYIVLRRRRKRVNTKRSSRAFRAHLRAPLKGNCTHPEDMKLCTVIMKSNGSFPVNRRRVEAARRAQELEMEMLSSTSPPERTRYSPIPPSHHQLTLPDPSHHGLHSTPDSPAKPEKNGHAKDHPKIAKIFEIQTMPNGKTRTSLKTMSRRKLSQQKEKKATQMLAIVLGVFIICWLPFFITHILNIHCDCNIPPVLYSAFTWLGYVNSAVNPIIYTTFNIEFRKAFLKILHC
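PathHunter beta-arrestin assay in DiscoveRx D2 cells. Compounds were added with an EC20 of dopamine (50 nM final) for 90 min at 37 deg C. Luminescence was read 1 h after detection reagent, with 57 uM dopamine as the EC100 control.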
D2 PAM-2: positively modulates the human D2 dopamine receptor allosterically; HEK293 T-REx D2, calcium flux, EC20 dopamine potentiation; potentiation, % at 10 µM; 0.34% of 340,000 active; P14416;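 active means potentiation over 3 SD above the plate norm, cut at about 30% in these data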; further: 0% is about no effect
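Using a no-wash calcium dye in inducible, force-coupled HEK293 Trex cells expressing D2, we tracked fluorescence each second for 180 s after compound, then for 180 s after EC20 dopamine to detect augmented signalling.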
D2 ag-1: human D2 receptor agonism in beta-arrestin assay; P14416; 0.084% of 360,000 active; DiscoveRx PathHunter D2 beta-arrestin, luminescence, 90 min; 100% = 57 uM dopamine signal; AID 624465; activation, % (concentration not given with the values); in the data active means activation above about 40%; inconclusive means between about 15% and that limit
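Agonist mode: compounds alone added to overnight-plated D2 PathHunter cells for 90 min at 37 C, with 57 uM final dopamine (EC100) defining full response. Beta-arrestin recruitment detected by chemiluminescent reagent, read after 1 h at ambient temperature.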
D2 ag-2: agonists of human D2 dopamine receptor | activation, % at 2 µM | HEK293 T-REx D2 cells, calcium flux agonist mode | AID 485358 | 0.53% of 340,000 active | P14416;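 active means activation over 3 SD above normal in the single-dose calcium agonist read, cut at about 30% in these data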; further: 0% is about no effect
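HEK293 Trex D2 cells, tetracycline-induced, o/n 30 C 5% CO2; no-wash Ca dye, RT 30–90 min; 10-cycle baseline, 23 nl cpd added, kinetic Ca read 180 s; agonist hits = positive Ca response.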
D2 antag: D2 dopamine receptor (human) antagonism; P14416; HEK293 TREx D2 cells, calcium flux, dopamine EC80; inhibition, % at 10 µM; 2% of 340,000 active; in the data active means inhibition above about 30%; inactive means below that, where a call was filed; further: 0% is about no effect
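Cells plated overnight at 30 C with tetracycline; no-wash calcium dye, 30–90 min RT; 10 s baseline; compound pinned; 180 s read; EC80 dopamine added; another 180 s read.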
Starred values were filed as active, the others as inactive; ? = inconclusive; . = no result shown.

SMILES	D2 PAM-1	D2 PAM-2	D2 ag-1	D2 ag-2	D2 antag
CCOC(=O)C1CCCN(Cc2nc(N)nc(Nc3ccccc3)n2)C1 (centres undefined)	-36	-20	-3	0	46*
Cc1ccc(C)c(OCC(=O)N(Cc2nnc(-c3ccccc3Cl)o2)C2CC2)c1	-2	1	-2	2	33*
Cc1ccc(-c2c[n+](CC(=O)Nc3ccccc3C)c3n2CCC3)cc1	-29	-22	-2	0	28
CCOC(=O)c1c(CN2CCOCC2)oc2ccc(OC)cc12	-11	31*	-3	0	-11
COC(=O)N/N=C\c1cc2c(cc1Br)OCO2	-10	-11	-6	-1	-3
CCC(=O)N(c1nnc(SCC(=O)Nc2ccccc2Cl)s1)C1CC1	3	.	-1	.	.
CCc1ccc2oc(-c3ccc(NC(=O)c4cccc(Cl)c4Cl)cc3)nc2c1	.	1	.	2	.
Cc1ccc(C2=CC(=O)CC(C)(C)C2)cc1	-12	10	-3	-1	-14
C=CCn1cnnc1SCC(=O)Nc1cccnc1Cl	.	-2	.	0	-2
COc1ccc(S(=O)(=O)NCc2cccnc2)cc1	-3	-7	-5	-1	8
O=C(CN1CCN(c2ccccc2F)CC1)c1c[nH]c2ccc(F)cc12	-23	-16	0	-1	35*
c1csc(-c2nnc(NC3CCCCC3)c3ccccc23)c1	-30	-31	-1	1	43*
NC(=O)c1cc2ccccc2o/c1=N/NC(=O)c1cccc(Cl)c1	2	5	-4	-1	49*
Cc1cc(C)cc(NC(=O)CSc2nc3nc(C)cc(C)c3c(=O)[nH]2)c1	2	-2	1	1	35*
COc1ccc(-c2cc3c(=O)n(CC(=O)NCCCN4CCN(Cc5ccccc5)CC4)ncn3n2)cc1	-18	-32	-7	1	37*
CCCC(=O)n1nc(-c2ccco2)nc1NCc1ccccc1Cl	.	10	.	0	.
CCOC(=O)N1CCN(C(=O)C2CCN(S(=O)(=O)c3cc(C)ccc3OC)CC2)CC1	-1	-2	-2	-1	33*
CCCn1cc(S(=O)(=O)CC(=O)Nc2ccc(OC)cc2OC)c2ccccc21	68*	-2	9	-1	4
COc1cc(NC(=O)Cn2c(=O)n(-c3ccccc3)c(=O)c3c4c(sc32)CCCC4)cc(OC)c1	.	10	.	1	.
CCc1ccc(CN(Cc2ccco2)C(=O)COc2ccccc2Cl)cc1	.	-5	.	.	.
COc1ccccc1NC(=O)C1=C(C)Nc2nc(-c3ccco3)nn2C1c1cccc(C)c1 (centres undefined)	.	-4	.	-1	.
Cc1ccc2c(CC(=O)Nc3c(C(=O)Nc4cccc(Cl)c4)oc4ccccc34)coc2c1C	.	-22	.	1	.
CC(=O)c1coc2ccc(OCCN3CCCCC3)cc12	-22	-24	0	0	42*
CC1=C(C(=O)Nc2ccccc2C)C2(CCCCC2)C(C(N)=O)C(=S)N1 (centres undefined)	-5	0	-5	1	38*
Clc1ccc2c(c1)CCc1cccnc1C2=C1CCNCC1	.	.	.	.	30*
SMILES	D2 PAM-1	D2 PAM-2	D2 ag-1	D2 ag-2	D2 antag
CCOC(=O)C1(Cc2ccccc2C)CCCN(C(=O)c2cc(C3CC3)[nH]n2)C1 (centres undefined)	2	-7	1	1	32*
CC(=O)Oc1ccc2c(c1)Oc1cc(OC(C)=O)ccc1C21OC(=O)c2ccccc21	?	-24	7	165*	84*
COc1ccc(OC)c(NC(=O)C(CCSC)NS(=O)(=O)c2cccs2)c1 (centres undefined)	-5	-2	1	0	32*
CC1CCC(NC(=O)CCCn2sc3ccccc3c2=O)CC1 (centres undefined)	-15	-2	-4	-1	39*
O=C(CN1CCN(c2ccccn2)CC1)Nc1ccc(F)cc1	-7	6	11	0	6
COc1ccc(-c2[nH]nc3oc(=O)cc(C)c23)cc1	-7	28	-2	0	33*
COc1ccccc1N1CCN(CCN(C(=O)c2ccc(F)cc2)c2ccccn2)CC1	-35	-20	-3	1	61*
COC(=O)c1ccccc1NC(=O)CN1CCc2ccccc2C1	-10	0	5	1	-2
COc1ccc([N+](=O)[O-])cc1NC(=O)Nc1ccccc1	-33	-26	-1	0	37*
CC(C)C(=O)N1c2nc(-c3ccco3)nn2C2(CCCCC2)[C@@H]2CCCC[C@@H]21	.	4	.	5	.
Cc1c(-c2ccc(Cl)cc2)c(=O)oc2c(CN3CCOCC3)c(O)ccc12	.	-9	.	0	.
Cc1nc2c(C(=O)NC(C)c3ccccc3)cnn2c(C)c1Cc1ccccc1 (centres undefined)	.	.	.	2	.
CCS(=O)(=O)N1CCC(C(=O)NCCC(C)C)CC1	.	6	.	0	.
COc1ccc(S(=O)(=O)NCc2cn3c(C)csc3n2)cc1F	2	8	-2	0	32*
O=C(OCc1nnc(-c2ccc([N+](=O)[O-])cc2)o1)C1CCN(C(=O)c2ccc(F)cc2)CC1	2	6	11	0	35*
CCN1CCN(c2nc(Nc3ccccc3F)nc(N)c2[N+](=O)[O-])CC1	-31	-21	-1	0	78*
COc1ccc(-n2c(Cc3cccn3C)nnc2SCC(=O)N2CCC(C)CC2)cc1	-1	-6	-3	-1	-13
Cc1cccc(NC(=S)N(CCCN2CCOCC2)C(C)c2cc3ccccc3o2)c1 (centres undefined)	-17	-10	-7	0	35*
Cc1ccc([N+](=O)[O-])c(OCCCN2CCC(Cc3ccccc3)CC2)c1	-8	.	2	.	.
CCOC(=O)c1cc(-c2ccc(F)cc2)n(CCC(=O)Nc2cc(OC)cc(OC)c2)c1C	.	-2	.	-1	.
CC(C)CN=C(NS(=O)(=O)c1ccccc1)C(Cl)(Cl)Cl	77*	1	10	0	-6
COc1cc(OC)cc(C(=O)Nc2ccc([N+](=O)[O-])cn2)c1	-21	-22	4	0	50*
Oc1ccccc1N1CCN(c2ncnc3scc(-c4ccccc4)c23)CC1	10	33*	5	9	-1
Cc1nc(NC(=O)c2cc(-n3cnnc3)ccc2Cl)ccc1Br	3	13	-2	1	30*
